Test results reported in ChEMBL document CHEMBL3988442, “University of Dundee, Small-Polar-MMV Screening Library” (2021).

biological target: T1, Aspartate--tRNA(Asp/Asn) ligase (Mycobacterium tuberculosis (strain ATCC 25618 / H37Rv)) (UniProt P9WFW3); assay: Assay for Asp RNA synthetase-1 from Mycobacterium tuberculosis; format: functional; design: scale not given: direction of the effect not stated beside the values; conditions: 30 µM; also: in the data most compounds retested in dose-response had high values
T1 sequence (whole entry): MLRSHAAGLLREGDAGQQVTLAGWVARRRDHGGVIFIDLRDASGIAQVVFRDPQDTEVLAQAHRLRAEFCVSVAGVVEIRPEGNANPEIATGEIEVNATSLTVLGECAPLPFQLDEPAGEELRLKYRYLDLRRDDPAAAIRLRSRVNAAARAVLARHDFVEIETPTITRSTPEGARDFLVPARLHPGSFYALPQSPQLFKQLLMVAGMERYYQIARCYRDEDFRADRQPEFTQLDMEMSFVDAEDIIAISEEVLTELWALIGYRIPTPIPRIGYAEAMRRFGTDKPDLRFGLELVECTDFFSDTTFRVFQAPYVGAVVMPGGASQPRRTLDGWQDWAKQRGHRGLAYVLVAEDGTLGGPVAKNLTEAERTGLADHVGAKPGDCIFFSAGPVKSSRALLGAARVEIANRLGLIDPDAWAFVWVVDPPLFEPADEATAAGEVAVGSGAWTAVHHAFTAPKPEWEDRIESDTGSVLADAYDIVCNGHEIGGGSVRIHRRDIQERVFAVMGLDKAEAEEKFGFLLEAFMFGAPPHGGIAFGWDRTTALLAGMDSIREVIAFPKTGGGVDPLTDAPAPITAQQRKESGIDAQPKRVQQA

SMILES	Percent Effect [%]
Cc1ccc2c(c1)C1(CC2)CCN(c2nncs2)CC1	1.71
CCc1noc(CNc2ccc(C(=O)N3CCCC(C)C3)cc2C)n1 (stereo not given)	-1.27
Cc1cc(NC(=O)NCc2ccccn2)n(C)n1	3.94
CC(=O)Nc1nc(CN2CCCC2Cn2cc(C)cn2)cs1 (stereo not given)	-2.91
COc1cc(C(=O)N(Cc2ccc(F)cc2)C2CC2)cc2c1OCCO2	9.07
COC(=O)CN1CC(c2nc(Cc3ccccc3)no2)C1	-4.57
CCCNC(=O)C(C)n1cc(Br)cn1 (stereo not given)	5.47
Cn1cc(-c2cnc(N3CCCC3)nc2)cc1C(=O)O	-9.05
CCCS(=O)(=O)N1CCOCC2(CCN(c3ccccn3)C2)C1 (stereo not given)	-2.85
O=C(N1CCOCC1)[C@@]12CCO[C@@H]1CCN(CCN1CCCCC1)C2	3.6
CS(=O)(=O)NC[C@]12COC[C@H]1CN(C(=O)c1ccccc1)C2	-2.14
COC(=O)COc1nc(CC(C)C)c2c(c1C#N)CCCC2	-0.893
COCC1c2c(cnn2C)CCN1Cc1ccoc1 (stereo not given)	2.94
Cc1noc(C2CCCN(C(=O)c3ccc(Br)cc3F)C2)n1 (stereo not given)	-4.41
COc1ccccc1OCc1cc(C(=O)N2CCN[C@H](C)C2)n[nH]1	0.167
CC1CCN(C(=O)c2ccn(COc3ccc(F)cc3)n2)CC1	9.51
Cc1nn(C)c(C)c1C1CCCN1C(=O)c1ccc(Cl)o1 (stereo not given)	-1.9
CC(=O)N1CCCN(C(=O)c2oc(Br)cc2C)CC1	-0.167
Cn1cc(-c2nnn3c2COC(CNCc2nccs2)C3)cn1 (stereo not given)	-4.41
COCCN1CCN(C(=O)c2ccncc2F)Cc2cccnc21	-0.348

SMILES	Percent Effect [%]
Cc1ccc(C)c(NC(=O)c2n[nH]c(-n3cnnc3)n2)c1	-4.33
CN(C)C(=O)NC1COC2(CCN(C(=O)Nc3ccccc3)CC2)C1 (stereo not given)	7.1
Cc1ccc(C(=O)NS(=O)(=O)c2ccccc2C)c(=O)[nH]1	-0.991
CCc1nnc(Nc2cccc(C3CCN(CCO)CC3)n2)s1	-4.6
O=c1[nH][nH]cc1-c1ccnc(NCCN2CCCC2)n1	5.51
COc1nc(C)cc(C)c1CNC(=O)N(C)Cc1cnn(C)c1	4.2
CCSc1cc(C(=O)NCCC(=O)Nc2ccccn2)ccn1	-1.96
CN(Cc1nnc(C2CC2)n1C)C1CCN(Cc2ccon2)C1 (stereo not given)	12.3
Cc1ccc(N2CC3(CCN(c4nccs4)C3)C2)nn1	-3.76
CC(=O)NCC(=O)N1CCOC2(CCCN(c3cccnc3)C2)C1 (stereo not given)	1.34
O=C(O)[C@@H]1CN(C(=O)c2cc(C3CC3)n[nH]2)C[C@H]1c1cccc(F)c1	-3.42
COc1ccccc1C(=O)NC(CC(=O)O)c1cccs1 (stereo not given)	5.75
Cc1nc(CN2CCN(CC(=O)Nc3c(C)cccc3C)CC2)no1	-3.29
Cc1noc(C)c1C(=O)NCc1ccnc(OCC(F)(F)F)c1	-0.189
CCOC1CCN(C(=O)c2cnn(-c3ccccc3Cl)c2)CC1	2.29
O=C(C1CCC1)N1CCN(C(=O)c2cnccn2)[C@H]2CS(=O)(=O)C[C@H]21	-2.93
CC(C)c1noc(C(C)N2CCN(Cc3ccco3)CC2)n1 (stereo not given)	0.141
CC1=N[C@@]2(CC[C@@H]3CN(S(=O)(=O)N(C)C)C[C@@H]32)C(=O)N1CC(C)C	6.65
Cc1ccc(C(=O)NC2CCN(C(=O)Nc3ccccn3)CC2)o1	5.16
Cc1ccccc1CS(=O)(=O)CC(=O)NC1CCCCNC1=O (stereo not given)	-3.58

biological target: Shiga toxin 2 (Escherichia coli O157:H7) (UniProt P09385+P09386); assay: E. coli 0.157:H7 Shiga Toxin SOP - stx2 screening assay; format: functional; design: scale not given: direction of the effect not stated beside the values; conditions: 30 µM

SMILES	Percent Effect [%]
Cc1ccc2c(c1)C1(CC2)CCN(c2nncs2)CC1	6.27
CCc1noc(CNc2ccc(C(=O)N3CCCC(C)C3)cc2C)n1 (stereo not given)	19.1
Cc1cc(NC(=O)NCc2ccccn2)n(C)n1	-40.7
CC(=O)Nc1nc(CN2CCCC2Cn2cc(C)cn2)cs1 (stereo not given)	-25.9
COc1cc(C(=O)N(Cc2ccc(F)cc2)C2CC2)cc2c1OCCO2	-12.1
COC(=O)CN1CC(c2nc(Cc3ccccc3)no2)C1	-14.5
CCCNC(=O)C(C)n1cc(Br)cn1 (stereo not given)	-46.7
Cn1cc(-c2cnc(N3CCCC3)nc2)cc1C(=O)O	10.6
CCCS(=O)(=O)N1CCOCC2(CCN(c3ccccn3)C2)C1 (stereo not given)	-23.9
O=C(N1CCOCC1)[C@@]12CCO[C@@H]1CCN(CCN1CCCCC1)C2	-37.5
CS(=O)(=O)NC[C@]12COC[C@H]1CN(C(=O)c1ccccc1)C2	-16.8
COC(=O)COc1nc(CC(C)C)c2c(c1C#N)CCCC2	-1.99
COCC1c2c(cnn2C)CCN1Cc1ccoc1 (stereo not given)	-3.41
Cc1noc(C2CCCN(C(=O)c3ccc(Br)cc3F)C2)n1 (stereo not given)	20.7
COc1ccccc1OCc1cc(C(=O)N2CCN[C@H](C)C2)n[nH]1	-31.9
CC1CCN(C(=O)c2ccn(COc3ccc(F)cc3)n2)CC1	-44.1
Cc1nn(C)c(C)c1C1CCCN1C(=O)c1ccc(Cl)o1 (stereo not given)	-17.4
CC(=O)N1CCCN(C(=O)c2oc(Br)cc2C)CC1	-13.6
Cn1cc(-c2nnn3c2COC(CNCc2nccs2)C3)cn1 (stereo not given)	-39.2
COCCN1CCN(C(=O)c2ccncc2F)Cc2cccnc21	-48.6

SMILES	Percent Effect [%]
Cc1ccc(C)c(NC(=O)c2n[nH]c(-n3cnnc3)n2)c1	-11.6
CN(C)C(=O)NC1COC2(CCN(C(=O)Nc3ccccc3)CC2)C1 (stereo not given)	-15.4
Cc1ccc(C(=O)NS(=O)(=O)c2ccccc2C)c(=O)[nH]1	10.2
CCc1nnc(Nc2cccc(C3CCN(CCO)CC3)n2)s1	-9.69
O=c1[nH][nH]cc1-c1ccnc(NCCN2CCCC2)n1	-68.3
COc1nc(C)cc(C)c1CNC(=O)N(C)Cc1cnn(C)c1	6.51
CCSc1cc(C(=O)NCCC(=O)Nc2ccccn2)ccn1	-56.5
CN(Cc1nnc(C2CC2)n1C)C1CCN(Cc2ccon2)C1 (stereo not given)	14.2
Cc1ccc(N2CC3(CCN(c4nccs4)C3)C2)nn1	-64.2
CC(=O)NCC(=O)N1CCOC2(CCCN(c3cccnc3)C2)C1 (stereo not given)	-31.3
O=C(O)[C@@H]1CN(C(=O)c2cc(C3CC3)n[nH]2)C[C@H]1c1cccc(F)c1	-8.72
COc1ccccc1C(=O)NC(CC(=O)O)c1cccs1 (stereo not given)	-32.6
Cc1nc(CN2CCN(CC(=O)Nc3c(C)cccc3C)CC2)no1	-6.23
Cc1noc(C)c1C(=O)NCc1ccnc(OCC(F)(F)F)c1	10.8
CCOC1CCN(C(=O)c2cnn(-c3ccccc3Cl)c2)CC1	28.9
O=C(C1CCC1)N1CCN(C(=O)c2cnccn2)[C@H]2CS(=O)(=O)C[C@H]21	-12.2
CC(C)c1noc(C(C)N2CCN(Cc3ccco3)CC2)n1 (stereo not given)	13.9
CC1=N[C@@]2(CC[C@@H]3CN(S(=O)(=O)N(C)C)C[C@@H]32)C(=O)N1CC(C)C	-4.62
Cc1ccc(C(=O)NC2CCN(C(=O)Nc3ccccn3)CC2)o1	25.6
Cc1ccccc1CS(=O)(=O)CC(=O)NC1CCCCNC1=O (stereo not given)	-14.7
